Laboratory results published in PubChem BioAssay (NCI).
About 83,000 compounds went through this panel and 20% of them were active in at least one assay; those are over-represented in the sample as a whole.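 The test compound was applied at a single concentration to cells in 96-well plates for 48 hours, and percent growth was recorded.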 The source made the active and inactive calls. The calls were made as follows: active = growth percent below 10; inactive = the rest.

tested on: HT29 colon; assay: NCI-60 one-dose screen, 48 h (100 = growth as untreated, 0 = no growth, -100 = all killed); settings: 10 µM unless noted

Row | SMILES | growth
1 | CCOC(=O)c1c(NC(=O)c2ccccc2)sc2c3c(ccc12)OCN(C)C3 | -20.3% (active)
2 | COc1ccc(NC(=O)c2ccc(Nc3ncnc4c3cnn4-c3cccc(F)c3)cc2)cc1 | 104% (inactive)
3 | COC(=O)c1c(C)nc(C)c2c1C(=O)C=C(NCc1ccccc1)C2=O | 92% (inactive)
4 | CS(=O)(=O)Nc1cc(-c2ccc3ncnc(Nc4ccc5c(cnn5Cc5ccncc5)c4)c3c2)cnc1Cl | 64.8% (inactive)
5 | S=c1ccnc[nH]1 | 110% (inactive)
6 | Cc1ccc(S(=O)(=O)c2nc(-c3ccccc3)oc2SCC(N)=O)cc1 | 85.7% (inactive)
7 | CN(C)Cc1ccc(NC(=O)c2cncc(C#Cc3cnc(N)c4ncccc34)c2)cc1C(F)(F)F | -50.1% (active)
8 | COc1cc(/C=C/c2cn[nH]c2-c2ccc(C)cc2)cc(OC)c1OC | 6.79% (active)
9 | CCOC(=O)C(CCN(C)C)c1ccccc1 (stereo unspecified) | 92.1% (inactive)
10 | O=C(/C=C/c1ccccc1)N(C1CCCCC1)C1CCCCC1 | 68.6% (inactive)
11 | CC1(C)CC[C@]23CC[C@]4(C)[C@H](CC[C@@H]5[C@@]6(C)CCNCC(C)(C)[C@@H]6CC[C@]54C)[C@H]2[C@H]1OC3 | 18.6% (inactive)
12 | Cc1nc2sc(C(=O)Nc3cccc4ccccc34)c(N)c2cc1C(=O)c1ccccc1 | 14.7% (inactive)
13 | Cc1ccc(O)c(NC(=O)c2cccc(Nc3ccnc(C(F)(F)F)c3)c2)c1 | 101% (inactive)
14 | N#CSc1c[nH]c2ccc(/C=C/C(=O)/C=C(O)/C=C/c3ccc4[nH]cc(SC#N)c4c3)cc12 | -10.1% (active)
15 | COC(=O)/C(CCC=C(C)C)=C1\[C@@H](OC(C)=O)C[C@@]2(C)[C@H]1C/C(=N/O)[C@H]1[C@@]3(C)CC/C(=N\O)[C@@H](C)[C@@H]3CC[C@@]12C | 107% (inactive)
16 | Nc1cccc(-c2ccc(COc3ccc(CC4SC(=O)NC4=O)cc3)cc2)c1 (stereo unspecified) | 100% (inactive)
17 | CCOC(=O)c1cnn(CC(C)O)c1NC(=O)NCc1cccc(F)c1 (stereo unspecified) | 84.3% (inactive)
18 | O=S(Nc1ccccc1)c1ccc(Cl)cc1 (stereo unspecified) | 102% (inactive)

Row | SMILES | growth
19 | CCOC(=O)C1=C(CC(O)c2ccc(OC)cc2OC)NC(=O)NC1c1ccccc1 (stereo unspecified) | 100% (inactive)
20 | CCn1cc(C(=O)O)c(=O)c2cc(F)c(N3CCN(CC(=O)Nc4ccccc4)C(C)C3)c(F)c21 (stereo unspecified) | 108% (inactive)
21 | CCN(CC)c1ccc(-c2cc(-c3cc(OC)c(OC)c(OC)c3)nc(N3CCC(O)CC3)c2C#N)cc1 | -32.7% (active)
22 | C=C(C)[C@@H]1CC[C@]2(C)[C@H](C=CC3=C4C[C@@](C)(CO)CC[C@]4(C)CC[C@]32C)[C@@]1(C)CCCN | -38.7% (active)
23 | CS(=O)/C(C#N)=C\C=C\c1cccc(Cl)c1 (stereo unspecified) | 8.51% (active)
24 | CC1=C(Cl)C(=O)c2cc(C)ccc2C1=O | 103% (inactive)
25 | N#Cc1ccc(O)c(C2=NCC(c3ccc(-c4ccccc4)cc3)O2)c1 (stereo unspecified) | 18.1% (inactive)
26 | CC[C@H](Nc1nc(N)nc(C)c1C#N)c1nc2cccc(CN(C)c3ncc(C(=O)NO)cn3)c2c(=O)n1-c1ccccc1 | -18.4% (active)
27 | Cc1nc2ccccc2c(/C=C/c2ccc(F)cc2)c1C(=O)/C=C/c1ccccc1 | 3.31% (active)
28 | O=C(CN1C(=O)S/C(=C\C(Cl)=C\c2ccccc2)C1=O)NC1CCS(=O)(=O)C1 (stereo unspecified) | 53.5% (inactive)
29 | Nc1[nH]nc2nc(-c3ccccc3)n3c4ccccc4nc3c12 | 104% (inactive)
30 | CC(C)(C)OC(=O)CN1CCc2c(sc3ncnc(N4CCN(c5ccc(F)cc5)CC4)c23)C1 | 98.7% (inactive)
31 | N#Cc1nn(-c2cc(=O)[nH]c3ccc(Br)cc23)c(N)c1C#N | 94.8% (inactive)
32 | O=c1oc2ccccc2cc1-c1nn(-c2ccccc2)cc1-c1nn[nH]n1 | 104% (inactive)
33 | COc1ccc(/C=N/NC(=O)Cn2c(-c3ccc(S(C)(=O)=O)cc3)nc3ccccc32)cc1 | 103% (inactive)
34 | CC(C)n1c2ccc(Br)cc2c2c3c(c4c5ccccc5ccc4c21)C(=O)NC3=O | 70.3% (inactive)
35 | CCOC(=O)C1=C(c2ccccc2)N=C2N(c3ccccc3)N=C(C(C)=O)N2C1c1ccc(F)cc1 (stereo unspecified) | 109% (inactive)
36 | COC1C(O)CC(OC2CC(OC3CC(O[C@@H]4C(=O)c5c(cc6cc(OC7CC(OC8CC(O)C(O)C(C)O8)C(O)C(C)O7)c(C)c(O)c6c5O)CC4[C@H](OC)[C@@H](O)C(C)=O)OC(C)C3O)OC(C)C2O)OC1C (stereo partly specified) | -16.9% (active)
